In PubChem BioAssay AID2783 (National Center for Advancing Translational Sciences (NCATS), 2010) one finds outcome data, which are given here for 34 compounds.

Inconclusive results are not listed. Active and inactive are the calls of the source. Calls follow the shape of the dose curve; as a rule, active = well fitted inhibition curve with a large enough effect in the polarisation, with a control signal flat (not every such curve was filed as active); inconclusive = small, poorly fitted or top-dose-only effect, or effect the other way, or a change in a side signal; inactive = no such curve, though single readings can be large or run the other way; the % refers to the polarisation.

Menin (Homo sapiens), sequence (O00255 whole entry, looked up): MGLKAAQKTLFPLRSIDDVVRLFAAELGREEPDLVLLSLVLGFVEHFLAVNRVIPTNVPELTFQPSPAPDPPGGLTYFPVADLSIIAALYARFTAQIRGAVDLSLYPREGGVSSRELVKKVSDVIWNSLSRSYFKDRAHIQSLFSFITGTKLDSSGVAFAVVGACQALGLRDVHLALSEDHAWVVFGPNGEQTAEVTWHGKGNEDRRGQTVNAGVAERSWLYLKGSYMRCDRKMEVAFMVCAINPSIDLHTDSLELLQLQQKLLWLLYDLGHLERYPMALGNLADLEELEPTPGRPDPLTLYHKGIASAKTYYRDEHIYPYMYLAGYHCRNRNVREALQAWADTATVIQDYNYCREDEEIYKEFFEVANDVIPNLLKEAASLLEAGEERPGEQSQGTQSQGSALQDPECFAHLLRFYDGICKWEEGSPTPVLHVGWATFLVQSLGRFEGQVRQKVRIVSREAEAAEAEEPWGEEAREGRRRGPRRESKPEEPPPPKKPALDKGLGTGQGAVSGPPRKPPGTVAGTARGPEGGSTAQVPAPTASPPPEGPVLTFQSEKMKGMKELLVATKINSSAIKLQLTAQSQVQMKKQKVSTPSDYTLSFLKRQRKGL

The assay addresses Menin (Homo sapiens) (UniProt O00255). In words: Confirmation of Inhibitors Targeting the Menin-MLL Interaction in MLL Related Leukemias: Competition With Fluorescein Labeled MLL-derived Peptide. The note with it: Fluorescence polarization, fluorescein-MLL peptide displacement from menin; series mostly up to 100 µM. On the technique in general: Polarisation of emitted light reports the rotation of a fluorescent probe.
Take `CC(NC(=O)c1cnc2ccccc2n1)c1ccccc1` (centres undefined): the compound was classed as inactive.

Turning to `COC1=C(Nc2ccccc2)C(=O)c2ccccc2C1=O`, the compound was classed as inactive.

In the case of `CN1[C@H](CC(=O)c2ccccc2)CCC[C@H]1C[C@@H](O)c1ccccc1`, the call was inactive.

Regarding `Cn1c(=O)n(C)c2cc3[nH]cnc3cc21`, the compound was classed as inactive.

On to `Cn1ncc2c(N3CCCCC3)nc(NCCCO)nc21`, for which the result was inactive.

Turning to `COc1ccccc1/C=N/n1c(N)c(S(=O)(=O)c2cccs2)c2nc3ccccc3nc21`, the outcome was inactive.

For `Oc1ccc(Nc2ncnc3c2oc2ccccc23)cc1`, the call was inactive.

For the compound `CC1CCCCN1S(=O)(=O)c1ccc(C(=O)Nc2ccccc2-c2nc3ccccc3[nH]2)cc1` (centres undefined), the compound was called inactive.

Turning to `CCCOc1ccc(C(=O)NNC(=S)NC(=O)c2cc(-c3ccc(Cl)cc3)nc3ccccc23)cc1`, the outcome was inactive.

Take `CC1CN(c2c3c(nc4ncnn24)CCCC3)CC(C)O1` (centres undefined): the result was inactive.

For `O=C(Nc1cc(Br)ccc1O)c1cc(-c2ccccc2)on1`, the outcome was inactive.

Take `COc1ccccc1NS(=O)(=O)c1cc(NC(=O)Nc2ccccc2)ccc1N1CCCCC1`: the compound was classed as inactive.

On to `O=C(NC(=S)Nc1nc(-c2ccc(Br)cc2)cs1)c1cccnc1`, for which the call was inactive.

As to `CN1C[C@@H]2C[C@H]1CN2c1cc2c(cc1F)c(=O)c(C(=O)O)cn2C1CC1`, the compound was called inactive.

Turning to `CCCn1c(=O)c(C(=O)Nc2ccccc2C(=O)OCC)c(O)c2ccccc21`, the compound was classed as inactive.

With `Cc1cc2ncn(-c3ncnc4sc5c(c34)CCC(C)C5)c2cc1C` (centres undefined), the compound was classed as inactive.

In the case of `CCc1ccc(CNC(=O)CCS(=O)(=O)Cc2ccccc2F)cc1`, the call was inactive.

With `Cc1[nH]nc(-c2ccc(OCc3cnn(-c4ccccc4)c3)c(C)c2O)c1Oc1ccccc1`, the result was inactive.

Turning to `O=C(O)c1ccccc1NS(=O)(=O)c1cccc(-n2sc3ccccc3c2=O)c1`, the compound was classed as inactive.

Turning to `Fc1ccccc1C1c2cccn2CCN1C(=S)Nc1ccc(Br)cc1` (centres undefined), the compound was called inactive.

As to `Cc1ccc(-c2csc(NC(=O)c3ccc(S(=O)(=O)N4CCc5ccccc54)cc3)n2)cc1`, the compound was called inactive.

`CCN1C(=O)c2ccccc2S(=O)(=O)c2ccc(C(=O)NCCCN(CC(C)C)CC(C)C)cc21`: the outcome was inactive.

On to `COc1ccccc1NS(=O)(=O)c1cc(NC(=O)Nc2cccc(C)c2)ccc1N1CCCCC1`, for which the result was inactive.

`O=C(CCN1CCN(c2ccc([N+](=O)[O-])cc2)CC1)c1ccc(Cl)cc1`: the outcome was inactive.

For the compound `CCc1ccccc1NC(=O)COc1cccc(-n2cnnn2)c1`, the call was inactive.

With `O=C(CCn1nc(-c2ccccc2)ccc1=O)N1CCN(c2ccccn2)CC1`, the result was inactive.

Take `CCOC(=O)Cn1cnc2scc(-c3ccc(C)c(C)c3)c2c1=O`: the call was inactive.

For `O=S(=O)(Nc1cccc(-c2cn3cccnc3n2)c1)c1ccccc1`, the compound was called inactive.

In the case of `CCOc1cc(C(c2c(C)[nH][nH]c2=O)c2c(C)[nH][nH]c2=O)cc(Br)c1OC`, the call was inactive.

On to `Cc1c(F)cccc1NS(=O)(=O)c1ccc2c(c1)c(C)cc(=O)n2C`, for which the result was inactive.

Consider `Cc1ccc(NC(=O)C(C)N2C(=O)c3ccccc3C2=O)c(C)c1` (centres undefined), for which the call was inactive.

On to `COc1ccc(C)cc1N(C(=O)c1snc(C(N)=O)c1N)C(C(=O)NC1CCCC1)c1ccc(F)cc1` (centres undefined), for which the outcome was inactive.

In the case of `O=C(Nc1ccc(F)c(Cl)c1)c1cc(-c2ccco2)on1`, the call was inactive.

With `N=c1oc2ccccc2cc1-c1nc(-c2ccc(Cl)cc2)cs1`, the outcome was inactive.
